Sampled rows, rich in hits. Any-hit rate of the full collection: about 6.9%.
SKKanGAS inh: S. pyogenes SKKanGAS growth inhibitors in kanamycin, primary screen, streptokinase expression inhibitor project, SKKanGAS strain, BacTiter-Glo luminescence; AID 1662, 2009; inhibition, % at 7.5 µM; 6 h; actives 1.3% (n = 300,000);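 active = mean replicate score, as percent of positive control median, at least 50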;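 note: strain carries kanamycin resistance gene driven by streptokinase promoter and grows in 40 µg/ml kanamycin; loss of luminescence reflects streptokinase promoter inhibition or plain growth inhibition; 0% = median of DMSO wells and 100% = positive control at its reference dose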
Mdm2 MdmX PPI: inhibitors of human Mdm2-MdmX association, primary screen, cell-based, luminescence, split luciferase, SaOS-2, uHTS; actives 3% (n = 330,000); inhibition, % at 8 µM; SaOS-2 split-luciferase Mdm2/MdmX complementation; AID 485346, 2010; Protein Mdm4 (Homo sapiens) + E3 ubiquitin-protein ligase Mdm2 (Homo sapiens), …;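 active = inhibition of at least 50% at 8 µM in the primary screen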
Target sequence (O15151 whole entry, looked up): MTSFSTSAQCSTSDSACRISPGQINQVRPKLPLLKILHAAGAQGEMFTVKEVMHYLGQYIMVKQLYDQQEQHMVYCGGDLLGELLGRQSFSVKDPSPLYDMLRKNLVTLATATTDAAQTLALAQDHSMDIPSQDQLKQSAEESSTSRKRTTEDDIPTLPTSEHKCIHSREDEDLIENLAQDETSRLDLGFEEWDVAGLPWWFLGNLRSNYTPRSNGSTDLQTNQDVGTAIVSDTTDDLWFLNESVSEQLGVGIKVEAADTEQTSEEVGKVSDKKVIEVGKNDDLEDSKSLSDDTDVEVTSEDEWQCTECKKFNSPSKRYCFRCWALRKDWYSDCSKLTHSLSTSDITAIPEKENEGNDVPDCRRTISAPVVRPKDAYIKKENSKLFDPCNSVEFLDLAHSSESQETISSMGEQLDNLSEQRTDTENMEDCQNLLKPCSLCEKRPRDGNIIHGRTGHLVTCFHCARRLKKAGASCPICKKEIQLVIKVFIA
Target sequence (Q00987 whole entry, looked up): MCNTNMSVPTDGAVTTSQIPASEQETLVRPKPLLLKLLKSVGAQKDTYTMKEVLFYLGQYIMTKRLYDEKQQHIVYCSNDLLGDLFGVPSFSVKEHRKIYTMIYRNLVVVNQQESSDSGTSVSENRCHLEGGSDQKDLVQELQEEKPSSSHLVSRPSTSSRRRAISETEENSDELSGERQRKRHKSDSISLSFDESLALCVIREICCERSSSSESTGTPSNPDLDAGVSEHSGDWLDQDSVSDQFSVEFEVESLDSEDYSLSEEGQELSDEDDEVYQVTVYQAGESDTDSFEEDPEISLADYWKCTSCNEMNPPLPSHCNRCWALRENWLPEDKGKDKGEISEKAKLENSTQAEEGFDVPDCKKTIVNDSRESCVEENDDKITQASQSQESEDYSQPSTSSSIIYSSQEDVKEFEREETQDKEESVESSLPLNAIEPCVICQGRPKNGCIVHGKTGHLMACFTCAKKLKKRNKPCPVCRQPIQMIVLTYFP
MPTP inh: mitochondrial permeability transition pore inhibitors, primary screen, biochemical, isolated mouse mitochondria, absorbance | Ca2+ swelling absorbance, 30 min | actives 1.4% (n = 360,000) | inhibition, % at 10 µM;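 active = inhibition of 50% or more, scaled per plate between neutral and stimulator controls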;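 note: 0% = DMSO wells given calcium and 100% = 1 mM EGTA wells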
Beta apoptosis: inhibitors of cytokine-induced beta cell apoptosis, primary screen, luminescence; INS-1E cytokine-induced death, ATP luminescence, 48 h; percent of positive-control rescue, neutral wells zero; protection from apoptosis, % (no concentration beside the values); actives 0.8% (n = 300,000); AID 435005, 2010;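 active = Every replicate reaches about 75%, or at least half do and their mean reaches it too, limit read from the data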;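 note: 0% = cytokine-treated negative control wells and 100% = positive control rescue; higher means more ATP so stronger rescue from cytokine killing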
CSC inhib: cancer stem cell viability inhibitors, primary screen, luminescence | cancer stem cell-like cells viability | inhibition, % at 7.5 µM | actives 1.1% (n = 300,000); in the data active = inhibition above about 75%; tested in HMLE shEcad cells
GRIN3A LBD mod: binders of NR3A ligand-binding domain, primary screen, biophysical, differential scanning fluorimetry, uHTS | Glutamate receptor ionotropic, NMDA 3A (GRIN3A) ligand-binding domain | NR3A LBD differential scanning fluorimetry, Tm shift; 0% = protein alone, 100% = glycine-bound protein | Tm shift relative to glycine control, % at 25 µM | actives 2.5% (n = 340,000);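 active = melting temperature shift of at least 10% of the positive control shift, at one fixed dose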
The depositor's hits bear a star; . = no result given.

SMILES	SKKanGAS inh	Mdm2 MdmX PPI	MPTP inh	Beta apoptosis	CSC inhib	GRIN3A LBD mod
O=C(c1cccc(Oc2c(Cl)cccc2[N+](=O)[O-])c1)N1CCCCC1	3.3	2.0	-0.1	-0.3	-14.0	0.8
O=C(NCCc1ccccc1)C1Cc2c(-c3ccccc3Oc3ccccc3)ccnc2O1 (stereo not drawn)	.	.	0.1	.	.	.
O=C(CN1C(=O)c2cccc3cccc1c23)NCC1CCCO1 (stereo not drawn)	-2.3	-6.0	0.7	-8.7	-2.2	15.6*
Cc1ccc(C(=O)/C=C/c2cc(C#N)n(C)c2C)cc1	0.0	12.6	-1.0	-10.7	7.9	9.4
COC(=O)C1=C(C)N(CCc2ccccc2)C(=O)/C1=C\c1ccco1	-2.2	1.4	33.4	-1.3	3.1	19.2*
CCC1(C(=O)NC(=Nc2ccccc2)Nc2ccccc2)CCOC1=O (stereo not drawn)	.	.	-3.7	.	.	-0.3
Cc1cc(C)n(NC(=S)NC2CCCC2)c(=O)c1C#N	3.7	21.0	-2.5	1.6	-6.9	-1.8
CCOC(=O)N1CCN(C(=O)CSC2=NS(=O)(=O)c3ccccc3N2)CC1	1.1	16.0	-0.9	-3.5	10.1	-0.3
CN=C1SC(CC(=O)Nc2c(C)cccc2C)C(=O)N1/N=C/c1cccs1 (stereo not drawn)	-2.0	6.0	-0.7	0.6	-10.4	5.0
Cc1ccc(S(=O)(=O)N2CCN(C(=O)C3CCN(C(=O)c4ccc(F)cc4)CC3)CC2)c(C)c1	-4.8	17.4	0.8	15.5	-9.0	0.9
CCOC(=O)c1c(NC(=O)CSc2c[nH]c3ccccc23)sc2c1CCCC2	24.2	44.5	2.0	5.1	54.6	2.8
CCCCn1c(N)c(N(CCOC)C(=O)c2ccc(F)c(S(=O)(=O)N3CCOCC3)c2)c(=O)[nH]c1=O	-2.1	-4.0	-0.8	0.1	-9.4	-0.3
Cc1ccc(C(=O)Nc2ccc(Nc3ccccc3)cc2)cc1Br	2.5	4.7	11.4	5.6	65.1	25.5*
CCN1C(=O)/C(=C\c2ccncc2)SC1=S	-5.2	16.2	0.3	-3.6	21.7	1.5
O=C(Nc1nc(-c2ccccc2Cl)cs1)c1cccnc1	2.1	22.4	1.6	-1.0	15.5	10.2*
Nc1ccc(N=Nc2ccccc2)cc1[N+](=O)[O-]	.	.	20.5	.	.	28.7*
Cc1[nH]n(-c2ccccc2)c(=O)c1/C=N/NC(=O)c1ccccc1F	90.3*	21.8	-0.4	.	.	-0.5
CCN(C(=O)COC(=O)CCS(=O)(=O)c1ccccc1)c1c(N)n(Cc2ccccc2)c(=O)[nH]c1=O	.	.	-2.6	.	.	17.5*
Cc1ccc(OCc2n[nH]c(=S)n2-c2ccc(Br)cc2)cc1	0.0	4.1	0.8	-0.6	-10.9	2.8
COc1ccc(-c2cn(Cc3ccc(C(=O)c4ccccc4)cc3)nn2)cc1	12.5	-15.6	.	106.2*	51.4	5.9
COc1cc(/C=C(\C(=O)O)c2ccc(S(=O)(=O)N3CCCC3)s2)cc(OC)c1	.	0.9	-3.4	.	.	1.9
COc1ccc(S(=O)(=O)n2[nH]c(=O)c(CCO)c2C)c([N+](=O)[O-])c1	6.1	-26.9	-0.6	.	-5.3	15.6*
N#CCC(=O)Nc1ccc(C(=O)Nc2ccc3c(c2)OCO3)cc1	.	-10.1	-0.4	-2.7	.	29.1*
CCC(Oc1ccccc1)C(=O)N(C)CC(=O)N(CC(C)C)c1c(N)n(CC(C)C)c(=O)[nH]c1=O (stereo not drawn)	1.7	12.8	-0.1	0.6	.	1.4
O=S(=O)(Nc1ccc(-c2csc(-c3ccccc3)n2)cc1)c1ccccc1	46.3	-1.5	4.6	3.6	148.5*	20.4*
SMILES	SKKanGAS inh	Mdm2 MdmX PPI	MPTP inh	Beta apoptosis	CSC inhib	GRIN3A LBD mod
CNC(=O)c1ccccc1S(=O)(=O)c1ccccc1C#N	3.8	-4.2	-1.8	-4.2	-9.4	10.8*
COc1ccc2ccc3c(c2c1)N=C[C@]1(O3)N(C)c2ccccc2C1(C)C	55.8*	22.2	3.3	-8.4	-9.1	2.1
CCOC(=O)c1[nH]c(C)c(CN(CCc2ccc(OC)c(OC)c2)C(=O)CCCC(=O)O)c1C	8.3	7.7	-0.4	3.1	23.5	14.6*
CN(C)C(=O)COc1ccc2c3c(c(=O)oc2c1)CCCC3	-2.2	-6.6	0.6	.	-5.1	0.1
CCc1cccc(CC)c1NC(=O)C1SC(=Nc2ccccc2C)C(c2nc3ccccc3s2)=C1N (stereo not drawn)	36.1	9.2	20.3	.	60.4	19.3*
CCn1cc(S(=O)(=O)NCCc2ccccc2OC)cn1	-3.0	19.8	-0.8	5.2	9.5	11.4*
O=C(Nc1ccccc1)c1nn(-c2ccccc2)c(=O)cc1C(F)(F)F	0.6	16.5	2.9	0.7	3.4	-0.8
COc1ccc(CCn2c(O)c(C3=c4ccccc4=NC3=O)sc2=S)cc1OC	2.0	4.6	-0.5	.	-6.8	1.9
CCCCNC(=O)C1(C)CCN1C(=O)c1cc(OC)ccc1Br (stereo not drawn)	.	.	-0.4	.	.	.
Nc1nc(SCC(=O)Nc2ccc(OCc3ccccc3)cc2)n[nH]1	1.3	-11.5	6.2	-2.1	4.0	1.3
CCOC(=O)c1cc(CC)sc1NC(=O)c1ccc(N2C(=O)CCC2=O)cc1	55.0*	29.6	0.2	-0.5	12.0	-25.1
CN(C)CCCN(C(=O)c1ccc2c(c1)CCCC2)c1nc2c(F)cccc2s1	5.4	-36.0	0.4	9.3	18.4	-2.9
COc1ccccc1CNS(=O)(=O)c1cc(-c2cc(C)no2)ccc1C(C)C	11.1	13.9	0.5	14.3	20.5	-10.2
COc1ccccc1NS(=O)(=O)c1cc(N=N/C(C(=O)Nc2ccc(Cl)cc2)=C(/C)O)ccc1C	.	-3.3	1.1	-5.8	-2.0	-1.5
COC(=O)c1ccc2nc(C)cc(Nc3ccc(N(C)C)cc3)c2c1	-2.7	5.3	-0.1	13.9	14.0	0.6
Cc1ccc(O)c(NC(=O)CSc2n[nH]c(-c3ccccc3)n2)c1	-6.2	14.5	1.7	1.8	20.4	33.9*
O=C(CN1C(=O)C(=O)N(CCC2=CCCCC2)C1=O)c1c[nH]c2ccccc12	.	11.7	1.3	-6.6	2.9	29.8*
COc1ccc(Nc2nnc(-c3ccccc3)c3ccccc23)cc1C(=O)N1CCCCC1	-3.8	25.1	2.7	-1.3	96.9*	-1.3
COc1cc(NC(=O)Nc2ccc3c(c2)OCO3)cc(OC)c1OC	0.0	-24.3	2.6	-2.5	-24.2	26.1*

Screening results deposited in PubChem by several laboratories.
